This is part of a sample that, as a whole, favours compounds with a hit. Of some 79,000 tested, about 15% had one in any assay. A number with no mark means an inactive call. The source made the active and inactive calls. Rule as the data show it: active = growth inhibition above about 70%; inactive = the rest.

Assay [1] is described as follows: NCI Yeast Anticancer Drug Screen. Data for the rad50 strain (AID 155).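 Also: 0% = growth of vehicle-only cultures of the same strain.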 The note with it: S. cerevisiae rad50 strain growth inhibition; at 50.0 µM; hits give high values. The essentials: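 Cells are treated with compound, grown, and their growth is then scored against vehicle-only cultures of the same repair-deficient yeast strain.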
A short description of assay [2]: NCI Yeast Anticancer Drug Screen. Data for the mec2-1 strain (AID 157). The note with it: S. cerevisiae mec2-1 strain, at 50.0 µM, hits give high values. Summed up: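 Cells of the genetically defined mec2-1 yeast strain are incubated with test compound. Inhibition of growth is calculated against vehicle-treated controls.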
Assay [3] is described as follows: NCI Yeast Anticancer Drug Screen. Data for the sgs1 mgt1 strain (AID 161).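 Also: 0% = growth of cultures given vehicle only.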 Conditions: S. cerevisiae sgs1 mgt1 strain, at 50.0 µM, hits give high values. Summed up:
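Read-out: growth inhibition vs vehicle controls. Cells: mutant yeast strain deficient in DNA damage repair.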

A short description of assay [4]: NCI Yeast Anticancer Drug Screen. Data for the cln2 rad14 strain (AID 165).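 Also: 0% = growth equal to vehicle treated cultures.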 Conditions: S. cerevisiae cln2 rad14 strain, at 50.0 µM, hits give high values. The essentials:
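The screen exposed genetically defined yeast (cln2 rad14) to test compounds and scored growth inhibition relative to vehicle-treated controls.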

Assay [5] in a line: NCI Yeast Anticancer Drug Screen. Data for the bub3 strain (AID 167). Conditions: S. cerevisiae bub3 mutant strain, at 50.0 µM, hits give high values. Summed up: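 Part of a panel of yeast mutants defective in DNA damage repair or cell cycle regulation. Each strain is grown with compound, and inhibition is calculated relative to solvent-treated cultures.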
A short description of assay [6]: NCI Yeast Anticancer Drug Screen. Data for the mlh1 rad18 strain (AID 175). Conditions: S. cerevisiae mlh1 rad18 strain growth inhibition; at 50.0 µM; hits give high values. Summed up:
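Compound-treated yeast growth, normalised to vehicle controls. Strain bears defined DNA repair mutations.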

For `N#CC(C(=O)O)C(c1c(Cl)cccc1Cl)C(C#N)C(=O)O` (stereo unspecified), the growth inhibition in assay [1] was 23.2%; in assay [2], -6.7%; in assay [3] it was -0.7%; in assay [4] it was -1.3%; in assay [5], 5.25%; in assay [6], 15.6%.
Consider `Nc1cccc(C(O)c2ccccc2)c1` (stereo unspecified), for which the growth inhibition is 11.2% in assay [1]; -1.15% in assay [2]; 0.1% in assay [3]; 6.25% in assay [4]; 7.3% in assay [5]; 13.1% in assay [6].
Turning to `Cc1nc([N+](=O)[O-])cn1/C=C/Cn1cc([N+](=O)[O-])nc1C`, the growth inhibition in assay [1] is -3.25%; in assay [2] it was -18.9%; in assay [3] it was 5%; in assay [4], 6.65%; in assay [5], -25.7%; in assay [6], 4.8%.
In the case of `Cc1ccccc1NC(=O)CN1CCCC(C)C1` (stereo unspecified), the growth inhibition in assay [1] was 10.7%; in assay [2], -34.8%; in assay [3] it was 0.9%; in assay [4], 11.3%; in assay [5], -16.2%; in assay [6], 5.45%.
In the case of `CC1(C)[C@@H]2CC[C@](C)(O)[C@H]1C2`, the growth inhibition in assay [1] is 0.45%; in assay [2] it was -1.05%; in assay [3], -1.65%; in assay [4] it was 8.5%; in assay [5], -3.15%; in assay [6], 2.3%.
As for `COC(C)(C)C(Br)C(=O)OCC(=O)c1ccc(Br)cc1` (stereo unspecified), the growth inhibition in assay [1] was 25.9%; in assay [2], -0.3%; in assay [3] it was 11%; in assay [4] it was 20.6%; in assay [5], 0.8%; in assay [6], 13.3%.
Regarding `Cc1ccc(C)n1-c1ccc(OCC(N)=O)cc1`, the growth inhibition in assay [1] is 16.3%; in assay [2] it was 16.1%; in assay [3], 12.7%; in assay [4] it was -15.7%; in assay [5] it was 12.6%; in assay [6], 13.9%.
For the compound `O=C(COc1ccc(Cl)c(Cl)c1)NCc1cccc(NC(=O)CBr)c1`, the growth inhibition was 99.2% (active) in assay [1]; 99.5% (active) in assay [2]; 45.2% in assay [3]; 99.5% (active) in assay [4]; 99.2% (active) in assay [5]; 99.2% (active) in assay [6].
In the case of `C1CSCC2(COC2)CSCCSCC2(COC2)CS1`, the growth inhibition in assay [1] was -23.1%; in assay [2], -13.4%; in assay [3], -18.9%; in assay [4], -3.05%; in assay [5] it was -7.35%; in assay [6], -18.6%.
In the case of `Cn1c(=O)c2[nH]c(SCCN3CCOCC3)nc2n(C)c1=S`, the growth inhibition in assay [1] is -23.4%; in assay [2], -47.2%; in assay [3], -25.6%; in assay [4], 14.2%; in assay [5] it was -66.2%; in assay [6] it was -4.95%.
On to `O=NNc1ccc(Sc2ccccc2)cn1`, for which the growth inhibition in assay [1] was 6.8%; in assay [2], -9.2%; in assay [3], -3.75%; in assay [4] it was -8.55%; in assay [5], -31.6%; in assay [6], 10.6%.
Turning to `O=[N+]([O-])c1cc([N+](=O)[O-])c(C(Cl)C(Cl)c2ccccc2)cc1C(Cl)C(Cl)c1ccccc1` (stereo unspecified), the growth inhibition in assay [1] is 2.4%; in assay [2] it was 2.55%; in assay [3], -18.9%; in assay [4] it was 7.65%; in assay [5] it was 0.6%; in assay [6], -20.4%.
Consider `Nc1nc(N)c2nc(-c3ccc(N(CCO)CCO)cc3)c(N)nc2n1`, for which the growth inhibition is -13.1% in assay [1]; -14.8% in assay [2]; -11.9% in assay [3]; -34.9% in assay [4]; 3.15% in assay [5]; -15.9% in assay [6].
Turning to `COc1ccc(C(O)(c2ccccc2C)c2ccccc2OC)cc1` (stereo unspecified), the growth inhibition in assay [1] was 16.1%; in assay [2], -2.4%; in assay [3], 4.2%; in assay [4], -10.8%; in assay [5], 20.7%; in assay [6] it was 27.9%.
For `Oc1c2cccc1Cc1cccc3c1OCCOCCOCCOCCOc1c(cccc1Cc1cccc(c1O)C3)C2`, the growth inhibition in assay [1] is 9.1%; in assay [2], 12.8%; in assay [3] it was 9.45%; in assay [4], 13.8%; in assay [5], 12.4%; in assay [6], -6.05%.
With `CCC(=O)CC(C)=O.CCC(=O)CC(C)=O.[Cu]`, the growth inhibition is -10.3% in assay [1]; 19.4% in assay [2]; 5.5% in assay [3]; -31% in assay [4]; -2.2% in assay [5]; 14.2% in assay [6].
Take `COc1cccc2c1c1ccc3c(c1n2C)C(=O)C=CC3=O`: the growth inhibition in assay [1] was 23.6%; in assay [2], 22.6%; in assay [3] it was 21.9%; in assay [4], 11.2%; in assay [5], 4.85%; in assay [6], 20.6%.
Turning to `CC(=O)OCCOCNC(=S)N/N=C/c1ccccn1`, the growth inhibition in assay [1] is 24.2%; in assay [2], 26%; in assay [3] it was -8.35%; in assay [4], 6.7%; in assay [5], 12.6%; in assay [6] it was 45.6%.
In the case of `CCOC(=O)/C(C#N)=N\Nc1ccccc1`, the growth inhibition in assay [1] is -15.5%; in assay [2] it was 14.6%; in assay [3], -1.7%; in assay [4], -25.3%; in assay [5] it was -1.85%; in assay [6] it was -12.9%.
Turning to `Cn1cc(C(=O)C2CCCCC2)ccc1=O`, the growth inhibition in assay [1] was -4.6%; in assay [2], -11.8%; in assay [3], -2.6%; in assay [4], 15.9%; in assay [5] it was -14.2%; in assay [6], -19.3%.
On to `CCOC(=O)c1c(NNc2ccccc2)nc2ccccc2c1-c1ccccc1`, for which the growth inhibition is 25.1% in assay [1]; -2.05% in assay [2]; 11.1% in assay [3]; 22.4% in assay [4]; -10.3% in assay [5]; -1.7% in assay [6].

The values above are taken from PubChem BioAssay (NCI).
